Data reported in PubChem BioAssay (NCATS).
Inconclusive results are not listed. Activity calls are given as the source filed them. Calls follow the shape of the dose curve; as a rule, active = well fitted curve in the direction sought with a large enough effect; inconclusive = small, poorly fitted or top-dose-only effect, or another doubt; inactive = no such curve, though single readings can be large; an effect the other way counts as inactive or inconclusive.

What was measured:
[1] = qHTS of pediatric cancer cell lines to identify multiple opportunities for drug repurposing: Primary screen for SK-N-SH cells (AID 1347098); also: nearly all actives have a fitted effect of over 65% in size
How it was run: (§1)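 Cells (500-1,000/well) rested 5 h, then received compounds for 48 h; metabolically active cells were measured by CellTiter-Glo luminescence. Final concentrations spanned up to 46 µM (MIPE, 11-point) or 0.59 nM-46 µM (NPC, 8-point) in primary screens, 11-point in follow-ups.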

[2] = qHTS of pediatric cancer cell lines to identify multiple opportunities for drug repurposing: Primary screen for NB1643 cells (AID 1347099); also: nearly all actives have a fitted effect of over 50% in size
How it was run: (§2)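 CRCs from 8- or 11-point titrations (lowest final 0.59 nM NPC, 0.78 nM MIPE). Cell viability: CellTiter-Glo after 48 h incubation, 15 min room-temperature development, luminescence imaging.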

[3] = qHTS of pediatric cancer cell lines to identify multiple opportunities for drug repurposing: Primary screen for BT-12 cells (AID 1347101); also: nearly all actives have a fitted effect of over 25% in size
How it was run: as §1

[4] = qHTS of pediatric cancer cell lines to identify multiple opportunities for drug repurposing: Primary screen for Rh18 cells (AID 1347102); also: nearly all actives have a fitted effect of over 65% in size
How it was run: (§3)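 Viability after 48 h compound treatment at 37C, 500-1,000 cells/well, read as ATP luminescence with CellTiter-Glo. Primary screens used 11-point (MIPE, 0.78 nM-46 µM) or 8-point (NPC, 0.59 nM-46 µM) final concentrations; follow-up screens used 11-point dilutions.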

[5] = qHTS of pediatric cancer cell lines to identify multiple opportunities for drug repurposing: Primary screen for OHS-50 cells (AID 1347103); also: nearly all actives have a fitted effect of over 40% in size
How it was run: as §1

[6] = qHTS of pediatric cancer cell lines to identify multiple opportunities for drug repurposing: Primary screen for RD cells (AID 1347104); also: nearly all actives have a fitted effect of over 55% in size
How it was run: as §2

[7] = qHTS of pediatric cancer cell lines to identify multiple opportunities for drug repurposing: Primary screen for MG 63 (6-TG R) cells (AID 1347105); also: nearly all actives have a fitted effect of over 50% in size
How it was run: as §2

[8] = qHTS of pediatric cancer cell lines to identify multiple opportunities for drug repurposing: Primary screen for Rh30 cells (AID 1347107); also: nearly all actives have a fitted effect of over 75% in size
How it was run: as §3

[9] = qHTS of pediatric cancer cell lines to identify multiple opportunities for drug repurposing: Primary screen for control Hh wild type fibroblast cells (AID 1347106); also: nearly all actives have a fitted effect of over 55% in size
How it was run: as §3

[10] = qHTS of pediatric cancer cell lines to identify multiple opportunities for drug repurposing: Primary screen for LAN-5 cells (AID 1347100)
How it was run: as §3

Measured: Potency
Potency is read from the fitted curve at half-maximal effect.

N#Cc1c(N(CC(=O)O)CC(=O)O)sc(C(=O)O)c1CC(=O)O
not listed: [9] | [10]
inactive: all other assays above

O=[N+]([O-])c1ccc(Nc2ccccc2-c2ccccc2)c2nonc12
inactive: [1] | [4] | [9]
active: [2] 23.5 µM

CCc1cc(-c2n[nH]c(C)c2-c2ccc3c(c2)OCCO3)c(O)cc1O
active: [1] 9.61 µM | [2] 10.5 µM | [4] 6.62 µM | [5] 9.68 µM
inactive: [9] | [8]

NC(N)=Nc1nc(CSCCC(N)=NS(N)(=O)=O)cs1
active: [1] 19.2 µM | [2] 8.33 µM
inactive: [3] | [4] | [7] | [9]

O=C(CO)N1CCC(c2[nH]nc(-c3ccc(Cl)cc3)c2-c2ccncn2)CC1
not listed: [4] | [8] | [10]
inactive: all other assays above

CN1CCN(c2ncc(-c3cc(Cl)cc(Cl)c3Cl)c(N)n2)CC1
inactive: [4] | [7] | [8]
active: [1] 21.5 µM | [2] 16.6 µM | [3] 4.32 µM

CN(C)CCOc1ccc(C(=C(CCCl)c2ccccc2)c2ccccc2)cc1
not listed: [5] | [10]
inactive: all other assays above

O=C(O)c1ccc(O)c2ncc(N3CCOCC3)cc12
active: [1] 30.4 µM | [2] 23.5 µM
inactive: [4]

CCOC(=O)N1CCN([N+]([O-])=NOc2cc(ON=[N+]([O-])N3CCN(C(=O)OCC)CC3)c([N+](=O)[O-])cc2[N+](=O)[O-])CC1
not listed: [3] | [5] | [10]
inactive: all other assays above

CC[C@H](C)n1cc(C)c2c(C(=O)NCc3c(C)cc(C)[nH]c3=O)cc(-c3ccc(N4CCNCC4)nc3)cc21
inactive: [9]
active: [1] 6.07 µM | [2] 1.66 µM | [3] 30.6 µM | [5] 24.3 µM | [6] 4.69 µM | [7] 23.5 µM

CCCCC(C)(C)[C@H](O)C=C[C@H]1[C@H](O)CC(=O)[C@H]1CC=CCCCC(=O)O
inactive: [1] | [2] | [4] | [5] | [7] | [9]

O=C(CC12CC3CC(CC(C3)C1)C2)Nc1cccc2nc(NCCNCCO)ccc12
active: [1] 24.1 µM | [2] 13.2 µM | [5] 27.3 µM | [6] 33.2 µM | [7] 14.8 µM

c1ccc(-c2oc3ncnc(NC[C@@H]4CCCO4)c3c2-c2ccccc2)cc1
active: [1] 24.1 µM | [2] 2.64 µM | [5] 27.3 µM | [6] 29.6 µM | [8] 18.7 µM
inactive: [9]

CCC(=C(c1ccc(O)cc1)c1ccc(OCCNC)cc1)c1ccccc1
active: [1] 34.1 µM | [2] 23.5 µM | [3] 27.3 µM | [5] 21.7 µM | [6] 33.2 µM | [7] 23.5 µM

CCN1CCN(c2ccc(Nc3cc(N(C)C(=O)Nc4c(Cl)c(OC)cc(OC)c4Cl)ncn3)cc2)CC1
inactive: [1] | [2] | [3] | [7] | [9]

CN(C)c1nc(Cc2ccc(NC(=O)c3ccc(C(F)(F)F)cc3)cc2)nc(N(C)C)c1CC(=O)O
not listed: [5] | [10]
inactive: all other assays above

CC(=O)Nc1cccc(-n2c(=O)n(C3CC3)c(=O)c3c(Nc4ccc(I)cc4F)n(C)c(=O)c(C)c32)c1
inactive: [7] | [9]
active: [1] 3.41 µM | [2] 18.7 µM | [6] 0.0372 µM

COc1cc2c(cc1Cc1cccc(Cl)c1F)c(=O)c(C(=O)O)cn2[C@H](CO)C(C)C
active: [2] 23.5 µM | [5] 27.3 µM
inactive: [1] | [9]

CC(C)=CCCC(C)=CCCC(C)=CCCC(C)=CCCC(C)=CCCC(C)=CCCC(C)=CCCC(C)=CCCC(C)=CCO
not listed: [10]
inactive: all other assays above

CNC1CCC(N(Cc2cccc(-c3ccncc3)c2)C(=O)c2sc3ccccc3c2Cl)CC1 (stereo not drawn)
inactive: [9]
active: [1] 24.1 µM | [2] 20.9 µM | [4] 23.5 µM | [5] 19.3 µM | [6] 18.7 µM | [7] 29.6 µM

CN1CCC(COc2cnc(-c3cccc(Cn4nc(-c5cccc(C#N)c5)ccc4=O)c3)nc2)CC1
active: [1] 24.1 µM | [6] 4.69 µM | [7] 0.743 µM
inactive: [2] | [4] | [8]

C[C@H](c1ccc(F)cc1CCCC(=O)O)N(c1cc(F)ccc1F)S(=O)(=O)c1ccc(Cl)cc1
active: [1] 19.2 µM | [2] 14.8 µM | [8] 14.8 µM
inactive: [3] | [4] | [9]

C[C@@H](NC(=O)c1ncnc(N)c1Cl)c1ncc(C(=O)Nc2cc(C(F)(F)F)c(Cl)cn2)s1
inactive: [4] | [7]
active: [1] 19.2 µM | [2] 14.8 µM

C[C@H](CCC(=O)O)[C@H]1CC[C@H]2[C@H]3[C@@H](CC[C@]12C)[C@@]1(C)CC[C@@H](O)C[C@H]1C[C@@H]3O
inactive: [1] | [2] | [5] | [9] | [8]

O=C(c1ccc(F)c(F)c1Nc1ccc(I)cc1F)N1CC(O)([C@H]2CCCCN2)C1
active: [1] 6.07 µM | [10] 0.935 µM | [3] 1.09 µM | [4] 16.6 µM | [6] 0.526 µM | [7] 29.6 µM | [9] 16.6 µM

CC(C)Oc1cc(Nc2nc(N[C@@H](C)c3ccc(F)cn3)ncc2Cl)[nH]n1
active: [1] 13.6 µM | [2] 1.48 µM | [4] 5.26 µM | [5] 21.7 µM | [6] 13.2 µM | [7] 5.9 µM | [8] 8.33 µM
inactive: [9]

CNC(=O)c1ccc2c(C(=Nc3cccc(CN(C)C)c3)c3ccccc3)c(O)[nH]c2c1
inactive: [4] | [7] | [9] | [8]
active: [1] 21.5 µM | [2] 16.6 µM

CSc1cccc(Nc2ncc3cc(-c4c(Cl)cccc4Cl)c(=O)n(C)c3n2)c1
inactive: [1] | [3] | [9] | [8]
active: [2] 0.209 µM

CCNC(=O)Nc1ccc(Oc2ncnc(N)c2C=NOC)cc1Cl
not listed: [10]
inactive: all other assays above

CCCCN(CCCC)CC(O)c1cc(Cl)cc2c1-c1ccc(Cl)cc1C2=Cc1ccc(Cl)cc1 (stereo not drawn)
not listed: [6] | [10]
inactive: all other assays above

CC(C)C[C@@H](N)[C@H](O)C(=O)N[C@H](C(=O)N[C@H](C(=O)N[C@@H](CC(=O)O)C(=O)O)C(C)C)C(C)C
active: [1] 24.1 µM
not listed: [2] | [8] | [9]
inactive: all other assays above

Cc1ccc(NC(=O)Nc2cc(C(F)(F)F)ccc2F)cc1Nc1ccc2c(c1)NC(=O)C2=Cc1ccc[nH]1
active: [1] 30.4 µM | [2] 11.8 µM | [5] 27.3 µM | [6] 18.7 µM | [7] 18.7 µM
inactive: [9]

CC(C)(OCc1nn(Cc2ccccc2)c2ccccc12)C(=O)O
active: [1] 30.4 µM
not listed: [3] | [5] | [10]
inactive: all other assays above

OC(c1cc(C(F)(F)F)nc2c(C(F)(F)F)cccc12)C1CCCCN1 (stereo not drawn)
active: [1] 34.1 µM
inactive: [2] | [7] | [9] | [8]

O=C(O)Cc1cccc(OCCCN(Cc2cccc(C(F)(F)F)c2Cl)CC(c2ccccc2)c2ccccc2)c1
inactive: [2] | [9]
active: [1] 19.2 µM | [3] 24.3 µM | [5] 27.3 µM | [6] 33.2 µM | [7] 23.5 µM | [8] 23.5 µM

Cc1nc(C(=O)NCC(=O)O)c(O)c2ccc(Oc3ccccc3)cc12
inactive: [1] | [2] | [4] | [6] | [7] | [8]

O=C(Nc1ncc(SCCN2CCCC2)s1)[C@]1(c2ccc(S(=O)(=O)C3CC3)cc2)C[C@@H]1C1CCCCC1
active: [10] 23.5 µM | [3] 27.3 µM | [4] 20.9 µM | [6] 14.8 µM | [7] 29.6 µM | [8] 20.9 µM
inactive: [1] | [9]

Fc1ccc(C(c2ccc(F)cc2)N2CCN(CC=Cc3ccccc3)CC2)cc1
not listed: [2] | [3]
inactive: all other assays above

CC[C@H](C)C(=O)O[C@H]1C[C@H](O)C=C2C=C[C@H](C)[C@H](CC[C@@H](O)C[C@@H](O)CC(=O)O)[C@H]21
not listed: [2] | [3] | [4]
inactive: all other assays above

COC(=O)N1CCN(Cc2cccc(NC(=O)Nc3ccc(C)nc3)c2F)CC1
inactive: [1] | [10] | [6] | [7] | [9]

Clc1ccc(COC(Cn2ccnc2)c2ccc(Cl)cc2Cl)c(Cl)c1 (stereo not drawn)
inactive: [1] | [9]
active: [10] 23.5 µM | [5] 19.3 µM

Cc1cccc(Nc2nc(N[C@@H]3CCCC[C@H]3N)ncc2C(N)=O)c1
active: [1] 27.1 µM | [10] 18.7 µM | [3] 30.6 µM | [6] 16.6 µM | [7] 14.8 µM
inactive: [9]

CC[C@H]1OC(=O)[C@H](C)[C@@H](O[C@H]2C[C@@](C)(OC)[C@@H](O)[C@H](C)O2)[C@H](C)[C@@H](O[C@@H]2O[C@H](C)C[C@H](N(C)C)[C@H]2O)[C@](C)(O)C[C@H](C)C(=NOCOCCOC)[C@H](C)[C@@H](O)[C@]1(C)O
active: [1] 30.4 µM
not listed: [2] | [4] | [5]
inactive: all other assays above

C[C@@H]1[C@H](C)CC[C@]2(C(=O)O)CC[C@]3(C)C(=CC[C@@H]4[C@@]5(C)CC[C@H](O)C(C)(C)[C@H]5CC[C@]43C)[C@@H]12
active: [1] 17.5 µM | [10] 0.303 µM
not listed: [2] | [5]
inactive: all other assays above

CO[C@H]1O[C@@H]2O[C@@]3(C)CC[C@@H]4[C@@H](C)CC[C@@H]([C@H]1C)[C@@]24OO3
inactive: [1] | [7] | [9]
active: [10] 20.9 µM

C=CC[N+]1([C@H]2C[C@H]3[C@@H]4CC[C@H]5C[C@H](O)[C@@H](N6CCOCC6)C[C@]5(C)[C@@H]4CC[C@]3(C)[C@H]2OC(C)=O)CCCC1
inactive: [1] | [4] | [5] | [7] | [9]
